We go through 5 compounds from PubChem BioAssay.

“And” between values parts separate entries of the source, which are not always exact repeats. Equal entries are not always repeated. The source made the active and inactive calls.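 The calls were made as follows, unless noted: active = thallium flux through the channel raised or lowered by more than 3 SD from vehicle-only wells, actives on both sides; inactive = the rest.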

Assay [1] in a line: P. berghei load reduction in hepatocytes – cell-based, HepG2, luciferase luminescence, HepG2 viability, primary screen (AID 624349; in the data active = parasite load remaining mostly below about 12%, no sharp cut-off; inactive = mostly above about 10%;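 also: 100% = mean of DMSO negative control wells on the same plate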). The following applies: P. berghei liver stage in HepG2, luciferase luminescence, concentration not given here; parasite load remaining: stronger effect = lower value; viability: measured here: HepG2 viability without parasites.
The nature of assay [2]: signal quenchers or enhancers, Cy5 substrate/SSB – biochemical, NIH Clinical Collection, E. coli SSB, artefact control for HCV NS3 helicase inhibitor project (AID 743268; call rule not given here). The following applies: Cy5-oligo bound E. coli SSB, fluorescence interference.
For assay [3], the system named is Hepatitis C virus NS3 helicase. Kind of assay: blockers of NS3h binding to DNA – biochemical, fluorescence polarization, NIH Clinical Collection, primary screen (AID 743270; call rule not given here). The following applies: NS3 helicase binding to Cy5-dT15 DNA, stronger effect = higher value, concentration not given here.
Assay [4] has as its target Single-stranded DNA-binding protein (Escherichia coli (strain K12)) (UniProt P0AGE0). Kind of assay: SSB-ssDNA binding inhibitors – biochemical, fluorescence polarization, NIH Clinical Collection, counter-screen for HCV NS3 helicase inhibitor project (AID 743271; in the data active = inhibition above about 28%). Conditions: E. coli SSB-DNA binding, stronger effect = higher value, concentration not given here. For orientation: Polarisation of emitted light reports the rotation of a fluorescent probe.

Assay [5] in a line: compounds distorting NS3 helicase fluorescence signal – biochemical, NIH Clinical Collection, artefact control for HCV NS3 helicase inhibitor project (AID 743272; call rule not given here;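 also: HCV NS3 helicase with a Cy5 labelled single stranded DNA probe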). Conditions: fluorescence interference counterscreen, HCV NS3 helicase assay; stronger effect = lower value. In general terms: The purpose of a counterscreen is to sort out artefacts and off-target activity.
For assay [6], the system named is Neuropilin-2 / VEGF-C interaction (human). Kind of assay: small molecules blocking Neuropilin-2/VEGF-C interaction – biochemical, microplate binding format, z-score (AID 743281; call rule not given here). Conditions: microplate NRP2/VEGF-C binding assay; stronger effect = lower value.
Assay [7] in a line: modulation of C. elegans fzo-1 (AID 1259413; call rule not given here;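 also: fzo-1 mutant C. elegans worms in liquid wells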). Conditions: C. elegans fzo-1 modulator screen, mean read-out; stronger effect = higher value.
Assay [8] is described as follows: viability loss with induced miR-34 in A549 – imaging, A549 dox-inducible miR-34, nuclei and caspase counts, primary screen (AID 1347080;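 active = compounds whose cell count with miR-34 switched on is under 0.7 times the count with it off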). Conditions: A549 miR-34 inducible, Hoechst nuclei count, 48 h.
In another assay the test system is F380Y. Description: BK channel mutant inhibitors and activators – cell-based, U2OS BacMam, thallium flux, beta subunits, selectivity assay, profiling panel (AID 1259406).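 Also: initial slope of Thallos dye fluorescence rise after thallium is added; log ratio against the mean of 0.3% DMSO vehicle wells on the same plate.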 The following applies: U2OS BacMam BK variants, at 30 µM.
The subject of another assay is F380Y/beta1. The description is as above. The following applies: U2OS BacMam BK variants, at 30 µM.
The subject of a further assay is F380Y/beta2Delta. Described as above. Conditions: U2OS BacMam BK variants, at 30 µM.
The test system of a further assay is F380Y/beta4. The description is as above. Conditions: U2OS BacMam BK variants, at 30 µM.
The target in assay [9] is Calcium-activated potassium channel subunit alpha-1 (Homo sapiens) + Leucine-rich repeat-containing protein 26 (Homo sapiens) (UniProt Q12791+Q2I0M4). The assay is described as above. Conditions: U2OS BacMam BK variants, F380Y/Slo1WT/gamma1, at 30 µM.
Another assay relates to R275C. Described as above. The following applies: U2OS BacMam BK variants, at 30 µM.
The next assay relates to R275C/beta1. Described as above. The following applies: U2OS BacMam BK variants, at 30 µM.
Another assay has as its system R275C/beta2Delta. The assay is described as above. Conditions: U2OS BacMam BK variants, at 30 µM.
A further assay concerns R275C/beta4. The description is as above. Conditions: U2OS BacMam BK variants, at 30 µM.
Another assay has as its system R275C/Slo1WT/beta2. The assay is described as above. The following applies: U2OS BacMam BK variants, at 30 µM.
[10] abbreviates: measured here: relative caspase fold change +Dox/-Dox.
[11] abbreviates: measured here: total cells with miR-34 induction, stronger effect = lower value.
Where [12] appears, read: measured here: total cells without miR-34 induction.

Calcium-activated potassium channel subunit alpha-1 (Homo sapiens) + Leucine-rich repeat-containing protein 26 (Homo sapiens), sequence (Q2I0M4 whole entry, looked up, one chain of several): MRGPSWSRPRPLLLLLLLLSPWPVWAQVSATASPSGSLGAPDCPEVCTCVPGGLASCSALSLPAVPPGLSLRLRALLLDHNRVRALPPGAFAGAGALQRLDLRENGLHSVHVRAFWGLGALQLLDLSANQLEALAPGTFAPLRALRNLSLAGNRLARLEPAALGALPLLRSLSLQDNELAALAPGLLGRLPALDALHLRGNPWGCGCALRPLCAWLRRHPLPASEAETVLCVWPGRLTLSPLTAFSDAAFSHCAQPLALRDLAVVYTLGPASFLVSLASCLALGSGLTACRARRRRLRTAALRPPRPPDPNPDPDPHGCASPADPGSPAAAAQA

`CC(C)[C@]12O[C@H]1[C@@H]1O[C@]13[C@]1(O[C@H]1C[C@H]1C4=C(CC[C@@]13C)C(=O)OC4)[C@@H]2O`: the parasite load remaining in assay [1] is 122% (inactive). Further, in [1], the viability came to 67.7%. The fluorescence ratio was 1.04 (inactive) in assay [2] and 1.03 (inactive) in assay [5]. Moreover, the results for the inhibition in assay [3] and in [4] were -2.77% (inactive) and -6.26% (inactive), respectively. The z-score in assay [6] is 0.859 (inactive). In addition, the mean signal in assay [7] was 159 (inactive). For the same compound, the results for the fold change in assay [8] (stronger effect = lower value) and in assay [8] (setting [10]) were 1.04 (inactive) and 1.51, respectively. The values for the cell count in assay [8] (setting [11]) and in [8] (setting [12]) were 1360 and 1300, respectively. In addition, the log fold change Tl+ flux is -0.0264 (inactive) in the assay on F380Y; -0.0154 (inactive) with F380Y/beta1; -0.0407 (inactive) with F380Y/beta2Delta; 0.00828 (inactive) in the assay with F380Y/beta4; 0.0324 (inactive) in assay [9]; -0.0177 (inactive) in the assay on R275C. Moreover, the log fold change Tl+ flux in the assay on R275C/beta1 was 0.0288 (inactive); in the assay on R275C/beta2Delta, 0.0395 (inactive); with R275C/beta4, 0.0135 (inactive); in the assay with R275C/Slo1WT/beta2 it was 0.00131 (inactive).
As to `CCCCCCCCCOc1ccc2[nH]cc(CCN)c2c1`, the parasite load remaining in assay [1] is 0.13% (inactive). In addition, in assay [1], the viability stood at 3.42%. The figures for the fluorescence ratio in assay [2] and in assay [5] were 0.97 (inactive) and 0.61 (active), respectively. The inhibition was -8.08% (inactive) in [3] and 67.3% (active) in [4]. Moreover, the z-score in [6] was -2.82 (inactive). Also, the mean signal in [7] was 264 (inactive). Moreover, the fold change is 0.664 (active) in assay [8] (stronger effect = lower value) and 1.96 in assay [8] (setting [10]). The cell count is 4000 in [8] (setting [11]) and 6020 in assay [8] (setting [12]).
On to `CC[C@@H](C(N)=O)N1CCCC1=O`, for which the parasite load remaining in assay [1] was 91.8% (inactive) and 41.8% (inactive). Moreover, the viability in assay [1] was 70% and 106%. Further, the fluorescence ratio was 1.01 (inactive) in assay [2] and 1.02 (inactive) in [5]. In addition, the inhibition in [3] is 7.52% (inactive); in [4], 9.91% (inactive). For the same compound, the z-score in assay [6] was -0.78 (inactive). The mean signal in [7] is 234 (inactive). Besides, the fold change in assay [8] (stronger effect = lower value) was 1.08 (inactive) and 0.876 (inactive); in [8] (setting [10]), 1.59 and 0.289. The cell count in assay [8] (setting [11]) was 11300 and 10400; in [8] (setting [12]) it was 10400 and 11900. Also, the log fold change Tl+ flux is -0.0178 (inactive) in the assay on F380Y; -0.022 (inactive) in the assay with F380Y/beta1; -0.0158 (inactive) in the assay on F380Y/beta2Delta; 0.0243 (inactive) in the assay with F380Y/beta4; -0.0482 (inactive) in [9]; 0.037 (inactive) in the assay on R275C. For the same compound, the log fold change Tl+ flux in the assay on R275C/beta1 was -0.0285 (inactive); in the assay with R275C/beta2Delta it was -0.00577 (inactive); in the assay on R275C/beta4, -0.0209 (inactive); in the assay on R275C/Slo1WT/beta2, -0.0311 (inactive).
As to `CN1CC[C@@H](c2ccc(F)cc2)[C@H](COc2ccc3c(c2)OCO3)C1`, the parasite load remaining in [1] was 84.5% (inactive). For the same compound, the viability in assay [1] came out at 65.3%. The fluorescence ratio in assay [2] was 1.01 (inactive); in assay [5], 0.93 (inactive). The results for the inhibition in assay [3] and in [4] were 2.77% (inactive) and 0.67% (inactive), respectively. For the same compound, the z-score in assay [6] was -0.473 (inactive). For the same compound, the log fold change Tl+ flux was 0.106 (inactive) in the assay on F380Y; 0.0692 (inactive) with F380Y/beta1; 0.045 (inactive) in the assay with F380Y/beta2Delta; 0.102 (active) in the assay on F380Y/beta4; -0.0237 (inactive) in [9]; -0.0665 (inactive) in the assay with R275C. The log fold change Tl+ flux with R275C/beta1 is 0.146 (active); with R275C/beta2Delta, 0.0265 (inactive); in the assay with R275C/beta4 it was 0.0863 (active); in the assay on R275C/Slo1WT/beta2, -0.033 (inactive).
With `O[C@@H]1CCCC[C@H]1N1CCC(c2ccccc2)CC1`, the parasite load remaining in [1] was 78.7% (inactive) and 101% (inactive). The viability in assay [1] was 93.8% and 73%. The fluorescence ratio in [2] is 0.98 (inactive); in assay [5], 0.91 (inactive). Moreover, the inhibition in assay [3] is 1.19% (inactive); in assay [4] it was 0.67% (inactive). The z-score in [6] was -0.802 (inactive). The mean signal in assay [7] was 231 (inactive). The fold change in assay [8] (stronger effect = lower value) was 0.933 (inactive) and 0.866 (inactive); in assay [8] (setting [10]), 1.17 and 0.745. The cell count in assay [8] (setting [11]) was 8520 and 8230; in assay [8] (setting [12]), 9130 and 9500.

As usually defined, the viability is a read-out of living cells in per cent, often relative to untreated cells. As usually defined, the inhibition is the relative decrease from the control value, in per cent.
